Shown is part of a subset that was picked to be rich in hits.
Pf Dd2 growth: blocks in vitro growth of P. falciparum Dd2 | P. falciparum Dd2 growth, SYBR Green, 72 h | Potency, µM (series often up to 28.9 µM), most hits filed as inhibitors | hit rate 4.3% among 120,000; active means well fitted inhibition curve with a large enough effect; further: nearly all actives have a fitted effect of over 65% in size
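Readout: SYBR Green fluorescence, 485 nm excitation, 535 nm emission, after ~16 h lysis at 37C. Before that, Dd2-infected red cells (2.5% hematocrit) grew 72 h with compound, 29 uM top final concentration.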
Large screens that a line does not name were inactive; ! = not confirmed by another sample.

CN(C)C(=O)c1n[nH]c2c1CN(C(=O)CCc1ccccc1)CC2	none
O=C(Nc1ccc2c(c1)CN(Cc1ccccc1F)C(=O)CO2)c1ccc(Cl)cc1	none
O=C(NCc1ccc(F)cc1F)C1CCN(C(=O)c2ncn3c2COC(c2ccccc2)C3)CC1 (stereo unspecified)	none
CCN1C(=O)C2(CCN(S(=O)(=O)c3ccc(C)c(Cl)c3)CC2)c2ccccc21	none
COc1ccc(C(=O)N2CCC(Cc3nc(-c4ccc(F)cc4)no3)CC2)c(C)c1	none
O=c1oc2c(CN3CCN(CCO)CC3)c(O)ccc2cc1-c1ccccc1	none
CC(C)CC(=O)Nc1ccc2nc(SCC(=O)N3CCCC3)sc2c1	none
COc1ccc(NC(=O)C(=O)NCCc2ccccc2)cc1OC	none
COCCNc1nc2c([S+](=O)([O-])c3ccc(Cl)cc3)nnn2c2ccccc12	none
O=C(CCC1CCCN(Cc2cnc(-c3ccccc3)s2)C1)Nc1ccccc1F (stereo unspecified)	Pf Dd2 growth 14µM
CCOc1ccccc1NC(=O)c1c(NCc2ccc(C)o2)sc2c1CCC(C)C2 (stereo unspecified)	none
O=C(C1CCOCC1)N1CCC(Oc2nccnc2N2CCOCC2)C1 (stereo unspecified)	none
CCCS(=O)(=O)NCCc1ncc(C)n1Cc1ccccc1	none
Cc1ccccc1Cn1nnc2c(=O)[nH]c(C3CCCN(C(=O)c4ccc(C(C)(C)C)cc4)C3)nc21 (stereo unspecified)	Pf Dd2 growth 8.9µM
O=C(/C=C/c1ccccc1)Nc1cc(-c2nc3ccccc3o2)ccc1Cl	none
O=C1c2cnc(-c3cccc(C(F)(F)F)c3)nc2OCCN1CC1CC1	none
COc1ccc2c(c1)C=C(CN1CCCC(O)(CN(C)C)C1)CO2 (stereo unspecified)	none
COCC1CN(C(=O)c2cc(Cl)ccc2OC)CC12CCNCC2 (stereo unspecified)	none
O=C(C1CCCO1)N1CCc2[nH]nc(C(c3ccccc3)c3ccccc3)c2C1 (stereo unspecified)	none
CC(C(=O)N1CCC(C(=O)N2CCCCCCNC(=O)CC2)CC1)c1ccccc1 (stereo unspecified)	none
O=C1CC(c2ccccc2)N(Cc2ccncc2)CCCN(C(=O)c2cc3ccccc3[nH]2)CCN1 (stereo unspecified)	Pf Dd2 growth 3.5µM
COc1ncccc1-c1nccn2c(C3CN(Cc4c[nH]c5ccccc45)C3)ncc12	Pf Dd2 growth 3.5µM
Cc1nc(C(=O)N2CCC(Cc3nncn3-c3ccccc3)CC2)cs1	none
CCOC(=O)c1c(C)oc2nc(C)nc(NCC3CCN(Cc4cccc(C)c4)CC3)c12	none
Cc1ccc(C2=Nc3ccccc3N(CC(=O)NCc3ccc(Cl)cc3)C(=O)C2)cc1C	none
Cc1ccc(-n2c(/C=C/c3cccs3)nc3ccccc3c2=O)cc1C	Pf Dd2 growth 8.9µM
N#Cc1ccc(CN2CCC3(CC2)CC(=O)c2ccc(Cl)cc2O3)cc1	Pf Dd2 growth 11µM
CC(C)(C)c1ccc(C(=O)Nc2ccc(C(O)[C@H]3COCC(=O)N3)cc2)cc1 (stereo partly specified)	Pf Dd2 growth 10µM
COCCNC(=O)c1cc(Br)cn2ccnc12	none
Cc1ccccc1-n1ncc(C(C)NC(=O)c2cc(F)ccc2F)c1C (stereo unspecified)	none
Cc1ccc(NC(=O)NCC2CCOCC2)c(C)c1	none
COCCn1ncc(N2CCCC(CC(=O)NCc3ccncc3)C2)cc1=O (stereo unspecified)	none
CCOC(=O)C1CCCN(c2c(C(=O)c3ccc(C)cc3)cnc3ccc(OCC)cc23)C1 (stereo unspecified)	Pf Dd2 growth 11.2µM
Cc1ccc(CN2CCC[C@H]2C(=O)N2CCCCCCNC(=O)CC2)o1	none
Cc1noc(C)c1-c1cc(-c2cccc(O)c2)cn2cncc12	Pf Dd2 growth 11µM
c1ccc2oc(-c3ccnc4nc(C5CCC5)nn34)cc2c1	none
CS(=O)(=O)N1CCCCCNC(=O)[C@@H]2CCCC[C@@H]21	none
CCN(C(=O)C1CCC(CNS(=O)(=O)c2cccc3nsnc23)CC1)c1ccc(C)c(C)c1 (stereo unspecified)	Pf Dd2 growth 4.5µM
Cc1cc(C)n(-c2nnc(Nc3ccc(C(C)C)cc3)c3ccccc23)n1	none
CN(C)c1ccc(C(=O)N2Cc3[nH]cnc3CC2C(=O)O)cn1 (stereo unspecified)	none
COc1ccc(-n2nc(C3CCN(Cc4cccc5ccccc45)CC3)[nH]c2=O)cc1	none
CN1C(=O)C(c2ccccc2)CC12CCN(C(=O)C1CCCC1)CC2 (stereo unspecified)	none
O=C1NC2(CCN(CC3CCCCC3)CC2)COc2ccccc21	Pf Dd2 growth 10µM
CNC(=O)[C@@H]1C[C@@H](O)CN1C1CCN(C(=O)c2ccccc2OC)CC1	none
COc1ccc(S(=O)(=O)NC[C@H]2COCc3nc4cc(C)ccc4n32)cc1	none
CC(C)(C)NC(=O)CCSc1nc(-c2ccc3c(c2)OCO3)cc(C(F)(F)F)n1	none
CCc1ccc(CN2CCCC(c3nnc(Cn4ccnc4)n3C)C2)nc1 (stereo unspecified)	none
COC(=O)c1ccccc1S(=O)(=O)N1CCC(c2cc(-c3cccc(C)c3)n[nH]2)CC1	none
c1cncc(-c2nnc([C@H]3CCN(Cc4c[nH]c5ccccc45)C3)o2)c1	none
OCCC1CN(Cc2c(F)ccc(F)c2F)CCN1C1CCCC1 (stereo unspecified)	none
O=C(Cn1cc2c(n1)CCCC2)Nc1cc(C(F)(F)F)ccc1Cl	Pf Dd2 growth 7.08µM
O=C1NCCOCCCN(C(=O)COc2ccccc2)[C@H]2CCCC[C@@H]12	none
O=C(Nc1nncs1)C1CC(=O)N(c2n[nH]c3cc(Br)ccc23)C1 (stereo unspecified)	none
Cc1cc(C)cc(-c2ccc(CN3CCCC(c4nc5ccc(F)cc5c(=O)[nH]4)C3)cc2)c1 (stereo unspecified)	Pf Dd2 growth 10µM!
Cc1nc2c(c(-c3ccc(Cl)cc3)n1)CCN(C(=O)Nc1ccccc1)CC2	none
CN1CCN(c2cc(=O)c3ccnc(-c4ccc(Cl)cc4)c3o2)CC1	none
Cc1ccccc1CC(=O)N1CC[C@@H]2CN(S(C)(=O)=O)[C@@H]2C1	none
Cc1[nH]cnc1CN1CCNc2cc(-c3ccccc3)ncc2C1	none
COc1ccc2[nH]c3c(c2c1)CCNC31CCN(C(=O)C2CCN2C2CCCCC2)CC1 (stereo unspecified)	Pf Dd2 growth 13µM
OCc1cc(CC2(NCC3CC3)COC2)no1	none
O=C(NCc1cccc(C(F)(F)F)c1)C1(CCO)CCN(c2ncccn2)C1 (stereo unspecified)	none
NS(=O)(=O)c1ccc(CNc2nccc(-c3cccnc3)n2)cc1	none
COCCNc1sc(S(=O)(=O)c2ccc(C)cc2)nc1S(=O)(=O)c1ccc(C)cc1	none
O=C(CC[C@H]1NC(=O)c2ccccc2NC1=O)NCCCc1nc2ccccc2[nH]1	none
Cc1nc(-c2cccc(Cl)c2)n(CC(=O)Nc2cccc(C(C)C)c2)c(=O)c1CCO	Pf Dd2 growth 5µM
Cc1ccc(-c2nnc(Nc3ccc(Cl)cc3)c3ccccc23)cc1S(=O)(=O)NCC1CCCO1 (stereo unspecified)	none
Cc1c(NC(=O)CCc2cc3n(n2)CCNC3)c(C)n(C)c(=O)c1C(N)=O	none
COC(=O)CNC(=O)C1=NOC2CN(C(=O)Nc3cccnc3)CC12 (stereo unspecified)	none
c1ccc(CN2CCC(Oc3nccnc3N3CCc4ccccc43)C2)nc1 (stereo unspecified)	Pf Dd2 growth 4µM
CCC(Cn1nnc2ccccc2c1=O)NC(=O)Nc1ccc(C)cc1 (stereo unspecified)	none
O=C1Nc2ccccc2OCC12CCN(Cc1cccnc1)CC2	none
COc1ccc(-c2cnc([C@@H]3COCCN3Cc3csnn3)[nH]2)cc1	none
COc1cccc(Nc2ccc3c(n2)C(C)(C(=O)NCCc2cnc[nH]2)CN(C)C3)c1 (stereo unspecified)	none
CCCN(C)c1nccnc1OC1CCN(C(=O)C(C)C)C1 (stereo unspecified)	none
CCCS(=O)(=O)c1nc(S(=O)(=O)c2ccc(C)cc2)c(NCC(C)C)s1	Pf Dd2 growth 8.91µM
O=C(c1cccc(F)c1)N1CCC(c2nc(C3CCOCC3)no2)CC1	none
O=C(c1ccc(Cl)cc1)N1CC2(CCN(Cc3c[nH]c4ccccc34)CC2)Cc2ccccc21	Pf Dd2 growth 2.5µM
COC(=O)[C@H](Cc1ccc(OC)cc1)NC(=O)[C@@H]1CN(C(=O)NC(C)C)CCN1C(=O)c1cccs1	none
CN(C)c1ccc(CN2CCc3nc(C4CC4)nc(-c4ccc(O)cc4)c3CC2)cc1	none

Assay outcomes: PubChem BioAssay, National Center for Advancing Translational Sciences (NCATS)
